Among the test systems are NCI-H23 lung; NCI-H226 lung; NCI-H322M lung; HOP-62 NSCLC; NCI-H460 lung; NCI-H522 lung; A549/ATCC NSCLC; 786-0 renal; COLO 205 colon; DU-145 prostate.
Assay in all cases: NCI-60 one-dose screen, 48 h (100 = growth as untreated, 0 = no growth, -100 = all killed)
Common to all, as to conditions: 10 µM

The results in this text go back to PubChem BioAssay (NCI).

This is part of a sample that, as a whole, favours compounds with a hit. Of some 83,000 tested, about 20% had one in any assay.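 Activity criterion: percent growth below 10, measured after cells in 96-well plates were exposed to a single compound concentration for 48 hours.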 A number with no mark means an inactive call. Activity calls are given as the source filed them.

With `C#Cc1ccc(-n2c(/C=C/c3ccc(O)c(OC)c3)nc3ncccc3c2=O)cc1`, the growth in the test on NCI-H23 lung is 102%; in the test on NCI-H226 lung, 93.9%; with NCI-H322M lung it was 98.2%; in the test on HOP-62 NSCLC, 95.3%; in the test with NCI-H460 lung, 103%; with NCI-H522 lung, 79%. The growth in the test with A549/ATCC NSCLC was 90.3%; with 786-0 renal, 105%; with COLO 205 colon it was 109%; in the test on DU-145 prostate, 111%.

Regarding `O=c1[nH]c2ccc(Cl)cc2c2ccccc12`, the growth was 86.6% with NCI-H23 lung; 85.1% in the test with NCI-H226 lung; 42.5% with NCI-H322M lung; 72.2% in the test with HOP-62 NSCLC; 42.7% with NCI-H460 lung; 109% with NCI-H522 lung. For the same molecule, the growth in the test on A549/ATCC NSCLC is 79.5%; in the test on 786-0 renal, 49.5%; in the test with COLO 205 colon, 86.5%; in the test on DU-145 prostate it was 78.2%.

On to `CSc1nc(=O)n(Cc2ccc(Cl)cc2)c(=O)[nH]1`, for which the growth in the test with NCI-H23 lung was 100%; with NCI-H226 lung, 108%; in the test with NCI-H322M lung, 127%; in the test on HOP-62 NSCLC, 92.1%; with NCI-H460 lung it was 108%; in the test with NCI-H522 lung it was 90.7%. The growth was 99.1% in the test with A549/ATCC NSCLC, 101% in the test with 786-0 renal, 104% in the test with COLO 205 colon and 104% with DU-145 prostate.

As to `Clc1ccc(Sc2nc(NC3CC3)nc(Sc3ccc(Cl)cc3)n2)cc1`, the growth is 81% in the test with NCI-H23 lung; 83.4% in the test on NCI-H226 lung; 86.7% in the test with NCI-H322M lung; 102% in the test on HOP-62 NSCLC; 89.3% with NCI-H460 lung; 59.1% in the test with NCI-H522 lung. In addition, the growth in the test on A549/ATCC NSCLC is 80.9%; in the test on 786-0 renal, 87.5%; in the test with COLO 205 colon, 74%; in the test with DU-145 prostate, 92.8%.

As for `FC(F)(F)c1ccc2nc(-c3nc(-c4ccccc4)n4ccccc34)[nH]c2c1`, the growth in the test on NCI-H23 lung was 78.9%; in the test with NCI-H226 lung it was 99.4%; in the test on NCI-H322M lung it was 55%; with HOP-62 NSCLC it was 110%; in the test on NCI-H460 lung, 59.4%; in the test with NCI-H522 lung, 68.3%. Besides, the growth with A549/ATCC NSCLC is 49.5%; with 786-0 renal, 40.2%; in the test on COLO 205 colon, 58.9%; in the test on DU-145 prostate it was 68.7%.

Take `CCCC#CCN(CC)CC`: the growth with NCI-H23 lung is 111%; with NCI-H226 lung, 107%; with NCI-H322M lung it was 108%; with HOP-62 NSCLC, 117%; in the test on NCI-H460 lung, 107%; in the test with NCI-H522 lung it was 97.6%. In addition, the growth is 93.8% with A549/ATCC NSCLC, 100% with 786-0 renal, 110% with COLO 205 colon and 123% with DU-145 prostate.

Take `O=C(Nc1cccc(Cl)c1)Nc1nccs1`: the growth with NCI-H23 lung is 94.7%; in the test with NCI-H226 lung, 99.6%; with NCI-H322M lung it was 92.6%; with HOP-62 NSCLC, 94.6%; in the test on NCI-H460 lung it was 98.9%; in the test with NCI-H522 lung, 7.88% (active). For the same molecule, the growth was 28.6% in the test with A549/ATCC NSCLC, 95.6% with 786-0 renal, 126% with COLO 205 colon and 114% in the test with DU-145 prostate.

Regarding `COc1ccc(-c2ccc3cc(C(=O)Nc4ccc(O)c(C(=O)/C=C/c5cc(OC)c(OC)c(OC)c5)c4)ccc3c2)cc1`, the growth in the test on NCI-H23 lung was 94.3%; in the test with NCI-H226 lung, 82.5%; in the test with NCI-H322M lung, 100%; with HOP-62 NSCLC, 114%; in the test with NCI-H460 lung, 95.9%; with NCI-H522 lung it was 87.7%. For the same molecule, the growth was 92.6% in the test with A549/ATCC NSCLC, 102% in the test on 786-0 renal, 109% in the test on COLO 205 colon and 102% in the test with DU-145 prostate.

In the case of `COc1cc(-c2cc(/C=C3\C(=O)Nc4ccccc43)[nH]n2)cc(OC)c1OC`, the growth in the test with NCI-H23 lung was 56%; in the test on NCI-H226 lung it was 66.3%; with NCI-H322M lung, 68.6%; in the test on HOP-62 NSCLC it was 65%; with NCI-H460 lung it was 74.7%; in the test on NCI-H522 lung, 64.5%. The growth is 54.6% in the test on A549/ATCC NSCLC, 84.2% in the test on 786-0 renal, 32.3% in the test with COLO 205 colon and 82.5% with DU-145 prostate.

In the case of `COc1ccc(OC)c(/C=C/c2nnc(Nc3ccc(Cl)cc3)o2)c1`, the growth in the test on NCI-H23 lung was 87.8%; with NCI-H226 lung, 56.1%; in the test on NCI-H322M lung, 58.6%; with HOP-62 NSCLC, 35.3%; in the test with NCI-H460 lung, 15.5%; with NCI-H522 lung it was 92.9%. Also, the growth in the test with A549/ATCC NSCLC was 40.2%; with 786-0 renal, 27.9%; in the test with COLO 205 colon, 74.2%; in the test with DU-145 prostate it was 78.9%.

With `CCCCCCCNc1nc(C=O)ncc1-c1ccc(C(F)(F)F)cc1`, the growth with NCI-H23 lung is 99.8%; in the test on NCI-H226 lung it was 98%; in the test on NCI-H322M lung, 84.4%; with HOP-62 NSCLC, 101%; with NCI-H460 lung, 103%; with NCI-H522 lung, 80.1%. The growth was 96.4% in the test with A549/ATCC NSCLC, 97% with 786-0 renal, 95.8% in the test on COLO 205 colon and 106% with DU-145 prostate.

As for `COc1cc(-c2cc(/C=C/C(=O)c3ccc4c(c3)OCO4)[nH]n2)cc(OC)c1OC`, the growth in the test with NCI-H23 lung was 102%; in the test on NCI-H226 lung it was 84.6%; in the test with NCI-H322M lung, 54.2%; in the test with HOP-62 NSCLC, 48.7%; in the test on NCI-H460 lung it was 68.6%; in the test with NCI-H522 lung, 57.4%. The growth was 87.2% in the test with A549/ATCC NSCLC, 40.6% in the test on 786-0 renal, 100% in the test on COLO 205 colon and 48% with DU-145 prostate.

Turning to `COc1ccc2c(c1)O/C(=C\c1ncc([N+](=O)[O-])n1C)C2=O`, the growth in the test with NCI-H23 lung is -7.25% (active); with NCI-H226 lung, -42.3% (active); with NCI-H322M lung it was 2.34% (active); in the test on HOP-62 NSCLC it was -20% (active); in the test with NCI-H460 lung it was -30.6% (active); with NCI-H522 lung, -48.8% (active). Also, the growth in the test on A549/ATCC NSCLC is -23.9% (active); with 786-0 renal it was -13.4% (active); with COLO 205 colon, -49.2% (active); in the test on DU-145 prostate it was -19.2% (active).

As to `COc1ccc(-c2nc3ccccn3c2-c2nnc(-c3cc(OC)c(OC)c(OC)c3)o2)cc1`, the growth in the test on NCI-H23 lung was 72.5%; with NCI-H226 lung, 60.3%; with NCI-H322M lung, 57.3%; in the test with HOP-62 NSCLC it was 37.1%; in the test with NCI-H460 lung, 21.6%; in the test on NCI-H522 lung it was 44.8%. The growth in the test with A549/ATCC NSCLC is 60.9%; with 786-0 renal, 60.3%; with COLO 205 colon, 53.3%; with DU-145 prostate, 66.4%.
